Measurements as given in PubChem BioAssay AID1159580 (chemical genetic matrix, 2015).
Hit rate of the full screen: of about 5,500 compounds, about 2,000 (36%) were called active. Roughly 18% stayed inconclusive and do not appear here. Rule as the data show it: active = normalized growth mostly below about 0.91 (no sharp cut-off); inconclusive = no clear call, values can overlap the other calls; inactive = mostly above about 0.92. This is one part of the list.

Test: chemical genetic growth profiling, strain panel (AID 1159580);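 also: tested at 20 µM; growth read once vehicle control cultures reached saturation at 30 °C; 1 = growth at the plate median or of vehicle wells; lower values mean less growth of the strain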
Conditions: growth OD

Measured: normalized growth

CCN(CC)C(=O)c1cccc(C)c1
inactive: S. cerevisiae deletion strains, locus YKL009W, strain mrt4, hits give low values 0.956 | S. cerevisiae deletion strains, locus YKL068W, hits give low values 0.989 | S. cerevisiae deletion strains, locus YKL085W, strain MDH1 (second series), hits give low values 1 | S. cerevisiae deletion strains, locus YKL085W, strain MDH1, hits give low values 1 | S. cerevisiae deletion strains, locus YKL160W, strain elf1, hits give low values 1.02 | S. cerevisiae deletion strains, locus YKL190W, strain CNB1, hits give low values 0.988 | S. cerevisiae deletion strains, locus YKR001C, strain vps1, hits give low values 1.01 | S. cerevisiae deletion strains, locus YKR026C, strain gcn3, hits give low values 1.04 | S. cerevisiae deletion strains, locus YKR091W, strain srl3, hits give low values 1.03 | S. cerevisiae deletion strains, locus YLL001W, strain dnm1, hits give low values 1.03 | S. cerevisiae deletion strains, locus YLL026W, hits give low values 1.04 | S. cerevisiae deletion strains, locus YLL041C, strain sdh2, hits give low values 1.03 | S. cerevisiae deletion strains, locus YLR027C, strain aat2, hits give low values 1.02 | S. cerevisiae deletion strains, locus YLR039C, strain RIC1, hits give low values 1.06 | S. cerevisiae deletion strains, locus YLR058C, strain SHM2, hits give low values 1 | S. cerevisiae deletion strains, locus YLR102C, strain apc9, hits give low values 0.999 | S. cerevisiae deletion strains, locus YLR113W, strain HOG1, hits give low values 0.975 | S. cerevisiae deletion strains, locus YLR221C, strain rsa3, hits give low values 1.02 | S. cerevisiae deletion strains, locus YLR258W, strain gsy2, hits give low values 1.04 | S. cerevisiae deletion strains, locus YLR262C, strain YPT6 (second series), hits give low values 1.03 | S. cerevisiae deletion strains, locus YLR262C, strain YPT6, hits give low values 1.02 | S. cerevisiae deletion strains, locus YLR268W, strain sec22, hits give low values 0.978 | S. cerevisiae deletion strains, locus YLR320W, strain mms22, hits give low values 1.04 | S. cerevisiae deletion strains, locus YLR330W, strain CHS5, hits give low values 0.993 | S. cerevisiae deletion strains, locus YLR342W, strain FKS1 (second series), hits give low values 0.987 | S. cerevisiae deletion strains, locus YLR342W, strain FKS1, hits give low values 1.01 | S. cerevisiae deletion strains, locus YLR357W, strain rsc2, hits give low values 1.09 | S. cerevisiae deletion strains, locus YLR370C, strain arc18, hits give low values 1.03 | S. cerevisiae deletion strains, locus YLR371W, strain rom2, hits give low values 0.982 | S. cerevisiae deletion strains, locus YLR384C, strain iki3, hits give low values 1.06 | S. cerevisiae deletion strains, locus YLR418C, strain cdc73, hits give low values 1.05 | S. cerevisiae deletion strains, locus YML016C, strain PPZ1, hits give low values 1.01 | S. cerevisiae deletion strains, locus YML032C, strain rad52, hits give low values 0.995 | S. cerevisiae deletion strains, locus YML120C, strain ndi1, hits give low values 1.02 | S. cerevisiae deletion strains, locus YML124C, strain tub3, hits give low values 0.998 | S. cerevisiae deletion strains, locus YMR058W, strain fet3, hits give low values 1.04 | S. cerevisiae deletion strains, locus YMR078C, strain ctf18, hits give low values 0.994 | S. cerevisiae deletion strains, locus YMR125W, strain sto1, hits give low values 1.03 | S. cerevisiae deletion strains, locus YMR129W, hits give low values 1.03 | S. cerevisiae deletion strains, locus YMR205C, strain PFK2, hits give low values 1.06 | S. cerevisiae deletion strains, locus YMR223W, strain ubp8, hits give low values 1 | S. cerevisiae deletion strains, locus YMR231W, strain pep5, hits give low values 1.03 | S. cerevisiae deletion strains, locus YMR263W, strain SAP30, hits give low values 0.999 | S. cerevisiae deletion strains, locus YMR307W, strain GAS1, hits give low values 1.02 | S. cerevisiae deletion strains, locus YNL067W, strain RPL9B, hits give low values 1 | S. cerevisiae deletion strains, locus YNL071W, strain lat1, hits give low values 1.02 | S. cerevisiae deletion strains, locus YNL128W, strain TEP1, hits give low values 1 | S. cerevisiae deletion strains, locus YNL153C, strain GIM3, hits give low values 0.999 | S. cerevisiae deletion strains, locus YNL183C, strain NPR1, hits give low values 0.924 | S. cerevisiae deletion strains, locus YNL209W, strain ssb2, hits give low values 1.02 | S. cerevisiae deletion strains, locus YNL233W, strain BNI4, hits give low values 1.01 | S. cerevisiae deletion strains, locus YNL248C, strain rpa49, hits give low values 1.02 | S. cerevisiae deletion strains, locus YNL250W, strain rad50, hits give low values 0.994 | S. cerevisiae deletion strains, locus YNL271C, strain bni1, hits give low values 1 | S. cerevisiae deletion strains, locus YNL298W, strain CLA4, hits give low values 0.987 | S. cerevisiae deletion strains, locus YNL307C, strain MCK1, hits give low values 1.01 | S. cerevisiae deletion strains, locus YNL322C, strain KRE1 (second series), hits give low values 1.03 | S. cerevisiae deletion strains, locus YNL322C, strain KRE1, hits give low values 1 | S. cerevisiae deletion strains, locus YNR049C, strain mso1, hits give low values 1.03 | S. cerevisiae deletion strains, locus YNR052C, strain pop2, hits give low values 0.987 | S. cerevisiae deletion strains, locus YOL006C, strain TOP1, hits give low values 1.03 | S. cerevisiae deletion strains, locus YOL012C, strain htz1 0.893 | S. cerevisiae deletion strains, locus YOL147C, strain pex11, hits give low values 0.998 | S. cerevisiae deletion strains, locus YOR001W, strain rrp6, hits give low values 1.04 | S. cerevisiae deletion strains, locus YOR061W, strain CKA2, hits give low values 1 | S. cerevisiae deletion strains, locus YOR069W, strain VPS5, hits give low values 1.01 | S. cerevisiae deletion strains, locus YOR070C, strain gyp1, hits give low values 1.02 | S. cerevisiae deletion strains, locus YOR080W, strain dia2, hits give low values 1.04 | S. cerevisiae deletion strains, locus YOR083W, strain WHI5, hits give low values 1.01 | S. cerevisiae deletion strains, locus YOR106W, strain vam3, hits give low values 0.998 | S. cerevisiae deletion strains, locus YOR136W, strain idh2, hits give low values 0.999 | S. cerevisiae deletion strains, locus YOR144C, strain elg1, hits give low values 0.993 | S. cerevisiae deletion strains, locus YOR184W, strain ser1, hits give low values 0.978 | S. cerevisiae deletion strains, locus YOR231W, strain MKK1, hits give low values 0.971 | S. cerevisiae deletion strains, locus YOR265W, strain rbl2, hits give low values 1.03 | S. cerevisiae deletion strains, locus YOR270C, strain vph1, hits give low values 1.08 | S. cerevisiae deletion strains, locus YOR290C, strain snf2, hits give low values 1.01 | S. cerevisiae deletion strains, locus YOR316C, strain cot1, hits give low values 0.995 | S. cerevisiae deletion strains, locus YPL051W, strain arl3, hits give low values 1.02 | S. cerevisiae deletion strains, locus YPL055C, strain LGE1, hits give low values 0.951 | S. cerevisiae deletion strains, locus YPL078C, strain atp4, hits give low values 1.03 | S. cerevisiae deletion strains, locus YPL106C, strain sse1, hits give low values 1.11 | S. cerevisiae deletion strains, locus YPL240C, strain hsp82, hits give low values 1.02 | S. cerevisiae deletion strains, locus YPL241C, strain CIN2, hits give low values 0.991 | S. cerevisiae deletion strains, locus YPL256C, strain CLN2, hits give low values 0.983 | S. cerevisiae deletion strains, locus YPR119W, strain clb2, hits give low values 1 | S. cerevisiae deletion strains, locus YPR141C, strain kar3, hits give low values 1 | S. cerevisiae deletion strains, locus YPR163C, strain tif3, hits give low values 0.996 | S. cerevisiae deletion strains, locus YPR167C, strain met16, hits give low values 0.999 | S. cerevisiae deletion strains, strain wtn01, hits give low values 0.988 | S. cerevisiae strains, strain wild type, hits give low values 1
